Source: PubChem BioAssay (NCI)
Compounds without any hit were thinned out: in the full panel of roughly 83,000, 20% have a hit.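 Cells were grown in 96-well plates and exposed to the test compound at a single concentration for 48 hours; results are reported as percent growth, with values below 10 considered active.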 A number with no mark means an inactive call. Activity calls are given as the source filed them.

test system: ACHN renal; experiment: NCI-60 one-dose screen, 48 h (100 = growth as untreated, 0 = no growth, -100 = all killed); conditions: 10 µM unless noted
Description: Growth inhibition of the ACHN human tumor cell line is measured as a screen for anti-cancer activity. Cells are grown in 96 well plates and exposed to the test compound for 48 hours. Compounds are tested at a single concentration, which is 10^-5 M for most compounds. The reported endpoint is percent growth (GI% or GIPRCNT), where numbers from 0 - 100% represent growth inhibition, and numbers from -100% - 0 represent cell death. For example, a value of 40 represents 60% growth inhibition. A value of 0 means no net growth occurred over the course of the experiment. A value of -40 indicates 40% of cells at the beginning of the experiment died by the end of the experiment. A value of -100 means all cells are dead at the end of the experiment.
NCI-60 Human Tumor Cell Lines Screen was performed using the standard one-dose NCI protocol, which is described in more detail at https://dtp.cancer.gov/discovery_development/nci-60/default.htm.
Compounds with GIPRCNT values below 10 were considered active. Activity score was based on GIPRCNT using the following formula: […]
Score is 0 for GIPRCNT values of 100 or above, 50 for GIPRCNT values of 0, and 100 for GIPRCNT values of -100.

| Compound | growth |
| --- | --- |
| CNC(=O)Oc1cc(C(C)C)ccc1Sc1ccc(C(C)C)cc1OC(=O)NC | 81.6% |
| O=C(O)c1[nH]c(=O)[nH]c(=O)c1F | 77% |
| O=c1[nH]c2cc(Cl)ccc2n1C1CCN(CCCC(c2ccc(F)cc2)c2ccc(F)cc2)CC1 | 48.5% |
| CCCCCCCC(=O)OCC/C=C/C1OC1C1OC(=O)/C=C\C=C\c2nc(oc2C)/C=C(/C)CCC2OC2C1OC(=O)NC(C)=O (stereo not given) | -16.8% (active) |
| COc1cccc2c1C(=O)c1c(O)c3c(c(O)c1C2=O)CC(O)(/C(C)=N/NC(=O)CCC(=O)N/N=C(\C)C1(O)Cc2c(O)c4c(c(O)c2C(OC2CC(N)C(O)C(C)O2)C1)C(=O)c1c(OC)cccc1C4=O)CC3OC1CC(N)C(O)C(C)O1 (stereo not given) | -34.9% [5 µM] (active) |
| CC(C)N=C(NC(C)C)N1CC1 | 109% |
| Oc1ccc(Br)cc1CN1CCN(Cc2ccc(Cl)cc2)CC1 | 83.3% |
| COc1ccccc1N1CCN(CCc2c[nH]c3cc4c(cc23)OCO4)CC1 | 77.7% |
| CC(=O)O[C@H]1C[C@H](O[C@H]2[C@@H](O)C[C@H](O[C@H]3[C@@H](O)C[C@H](O[C@H]4CC[C@@]5(C)C(CCC6C5C[C@@H](O)[C@]5(C)[C@@H](C7=CC(=O)OC7)CC[C@]65O)C4)O[C@@H]3C)O[C@@H]2C)O[C@H](C)[C@H]1O[C@@H]1O[C@H](CO)[C@@H](O)[C@H](O)[C@H]1O (stereo not given in full) | -59.1% (active) |
| O=C(CCCN1CCC2(CC1)C(=O)NCN2c1ccc(F)cc1)c1ccc(F)cc1 | 108% |
| FC(F)=C(F)c1ccccc1 | 110% |
| N#CC1c2ccccc2C=CN1C(=O)c1ccc(N(CCCl)CCCl)cc1 (stereo not given) | 86.9% |
| O=C(CCc1ccco1)NC1CCN(CC2(c3ccc(Cl)cc3)CCC2)CC1 | 13.8% |
| CC(=O)Nc1ccc(Cc2ccc(NC(C)=O)cc2)cc1 | 101% |
| O=C(c1cccs1)C1NO[N+]([O-])=C1c1cccs1 (stereo not given) | 22.8% |
| CC1CC=CCC12C(=O)NC(=S)NC2=O (stereo not given) | 106% |
| COc1ccc(-c2ccc(OC)c(OC)c2OC)cc1 | 55.8% |
| CC(C)C1c2ccc(O)cc2Oc2nc(N)c(C#N)c(N)c21 (stereo not given) | 92.5% |
| O=[As]c1ccc(C(=O)c2ccc(Oc3ccccc3)cc2)cc1 (stereo not given) | -100% (active) |
| CCOC(=O)C1(c2ccccc2)CCN(CC(=O)c2ccc(NC(C)=O)cc2)CC1 | 96% |

| Compound | growth |
| --- | --- |
| CCN(CC)CCOc1c(C(C)C)cccc1C(C)C | 97.4% |
| COc1cc(C2=NN(c3ccccc3)C(c3sc(N(CCCl)CCCl)nc3Cl)C2)cc(OC)c1OC (stereo not given) | 88.8% |
| COP(=S)(OC)Oc1ccc(SC)c(C)c1 | 101% |
| CC[C@H](C)[C@H](NC(=O)Nc1ccccc1)C(=O)N(C)[C@H](C[C@@H](OC(C)=O)c1nc(C(=O)N[C@@H](Cc2ccccc2)C[C@H](C)C(=O)OC)cs1)C(C)C | 25.1% |
| O1[As]2O[As]3O[As]1O[As](O2)O3 | 28% |
| COc1ccc(C2SCC(=O)Nc3c2c(C)nn3-c2nc3ccc(C)cc3s2)cc1O (stereo not given) | 44.2% |
| CC(C)Nc1ccc(Nc2ccccc2)cc1 | 30.5% |
| CC1(C)N=C(N)N=C(N)N1c1ccc(OCCCCNC(=O)c2ccc(S(=O)(=O)F)cc2)c(Cl)c1 | 96.9% |
| C=CCc1ccc(OC(=O)Cc2ccccc2)c(OC)c1 | 110% |
| CC1(C)N=C(N)N=C(N)N1c1ccc(CNC(=O)Nc2ccc(S(=O)(=O)F)c(Cl)c2)c(Cl)c1 | 52.9% |
| CC[C@@H](C)/C=C(C)/C=C/C(=O)c1c(O)c(-c2ccc(O)cc2)cn(O)c1=O | 0.29% (active) |
| CC1COC(=O)C1 (stereo not given) | 108% |
| CCC(CO)NC1CCCCC1 (stereo not given) | 84.7% |
| CC(C)(C)N(Cc1ccccc1)N=O | 104% |
| O=C(CCF)c1ccc(O)cc1 | 106% |
| Cc1ccc(C[As+](c2ccccc2)(c2ccccc2)c2ccccc2)cc1 | 49% |
| CSc1ccccc1NP1(=O)OCC(C)([N+](=O)[O-])CO1 (stereo not given) | 97.5% |
| CC(=O)O[C@H]1CC[C@H]2[C@@H]3CC[C@H]4CC=C(C)C[C@]4(C)[C@H]3CC[C@]12C | 96.5% |
| CNc1ccc(C(=O)CC(O)CCC(C)C2OC(=O)CC(O)CC(=O)CC(O)CC(O)CC(O)CC(O)CC3(O)CC(O)C(C(=O)OC)C(CC(O[C@@H]4O[C@H](C)[C@@H](O)[C@H](N)[C@@H]4O)/C=C/C=C/C=C/C=C/C=C/C=C/C=C/C2C)O3)cc1 (stereo not given in full) | -79.5% (active) |
| C=C=[CH][Sn]([c]1ccccc1)([c]1ccccc1)[c]1ccccc1 | -49.4% (active) |
